Data taken from PubChem BioAssay (NCI).
The panel holds about 83,000 compounds, 20% with a hit somewhere; the sample as a whole holds those more often.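 Cells were grown in 96-well plates and exposed to the test compound at a single concentration for 48 hours; results are reported as percent growth, with values below 10 considered active.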 Values without a mark were called inactive. The source made the active and inactive calls.

How the values were obtained:
Assay in all cases: NCI-60 one-dose screen, 48 h (100 = growth as untreated, 0 = no growth, -100 = all killed)
Conditions in all cases: 10 µM
SR leukemia = tested on: SR leukemia
RPMI-8226 leukemia = tested on: RPMI-8226 leukemia
OVCAR-8 ovarian = tested on: OVCAR-8 ovarian
OVCAR-5 ovarian = tested on: OVCAR-5 ovarian
OVCAR-4 ovarian = tested on: OVCAR-4 ovarian
SK-OV-3 ovarian = tested on: SK-OV-3 ovarian
IGROV1 ovarian = tested on: IGROV1 ovarian
OVCAR-3 ovarian = tested on: OVCAR-3 ovarian
HS 578T breast = tested on: HS 578T breast
NCI/ADR-RES ovarian = tested on: NCI/ADR-RES ovarian
T-47D breast = tested on: T-47D breast
BT-549 breast = tested on: BT-549 breast
MDA-MB-435 melanoma = tested on: MDA-MB-435 melanoma
SW-620 colon = tested on: SW-620 colon
MCF7 breast = tested on: MCF7 breast
HCT-116 colon = tested on: HCT-116 colon
HCC-2998 colon = tested on: HCC-2998 colon
KM12 colon = tested on: KM12 colon

| SMILES | growth (SR leukemia) | growth (RPMI-8226 leukemia) | growth (OVCAR-8 ovarian) | growth (OVCAR-5 ovarian) [%] | growth (OVCAR-4 ovarian) [%] | growth (SK-OV-3 ovarian) [%] | growth (IGROV1 ovarian) | growth (OVCAR-3 ovarian) | growth (HS 578T breast) [%] | growth (NCI/ADR-RES ovarian) [%] | growth (T-47D breast) | growth (BT-549 breast) [%] | growth (MDA-MB-435 melanoma) [%] | growth (SW-620 colon) | growth (MCF7 breast) | growth (HCT-116 colon) | growth (HCC-2998 colon) | growth (KM12 colon) |
| --- | --- | --- | --- | --- | --- | --- | --- | --- | --- | --- | --- | --- | --- | --- | --- | --- | --- | --- |
| Cc1cccc2c(Nc3ccc(NS(C)(=O)=O)cc3)c3ccc([N+](=O)[O-])cc3nc12 | 2.56% (active) | 0.668% (active) | 2.24% (active) | 49.9 | 16.6 | 38.3 | -27.4% (active) | -28.9% (active) | 56.6 | 66.6 | 0.696% (active) | 29.1 | 33.2 | -43.5% (active) | 0.147% (active) | 5.63% (active) | -30.6% (active) | -46.6% (active) |
| Fc1ccc(Nc2ccnc(N3CCN(c4ccnc5cc(Cl)ccc45)CC3)n2)cc1 | 31% | 23.9% | 36.6% | 55.9 | 33.1 | 56 | 43.7% | 44.1% | 61.4 | 44.1 | -0.414% (active) | 75.1 | 48.6 | 63.2% | 19.2% | 15.4% | 62.6% | 42.1% |
| Cc1ccc(C2C=C(c3ccc(Cl)cc3)N=C3SC=CN32)c(Br)c1 (configuration not stated) | 0.074% (active) | -0.582% (active) | 80% | 92.8 | 67.4 | 101 | 75.7% | 87.1% | 94.1 | 85.6 | 56.8% | 61.1 | 47.1 | 53.9% | 21.5% | 5.04% (active) | 91.4% | 78.5% |
| CC(=O)CS(C)(=O)=O | 94.8% | 105% | 105% | 102 | 112 | 104 | 108% | 111% | 107 | 109 | 109% | 109 | 106 | 102% | 105% | 107% | 102% | 114% |
